PubChem BioAssay AID1159580 (chemical genetic matrix, 2015)
In all, about 5,500 compounds went through this assay and about 2,000 (36%) were called active. Inconclusive results (about 18%) are left out. Rule as the data show it: active = normalized growth mostly below about 0.91 (no sharp cut-off); inconclusive = no clear call, values can overlap the other calls; inactive = mostly above about 0.92. The list shows a part of the results.

Assay: chemical genetic growth profiling, strain panel (AID 1159580);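 also: tested at 20 µM; growth read once vehicle control cultures reached saturation at 30 °C; 1 = growth at the plate median or of vehicle wells; lower values mean less growth of the strain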
Details: growth OD
[1] = S. cerevisiae deletion strains, locus YAL013W, strain DEP1, active compounds read low
[2] = S. cerevisiae deletion strains, locus YAL040C, strain CLN3, active compounds read low
[3] = S. cerevisiae deletion strains, locus YCL061C, strain MRC1 (second series), active compounds read low
[4] = S. cerevisiae deletion strains, locus YDR363W, strain ESC2, active compounds read low
[5] = S. cerevisiae deletion strains, locus YER002W, strain NOP16, active compounds read low
[6] = S. cerevisiae deletion strains, locus YGR078C, strain PAC10, active compounds read low
[7] = S. cerevisiae deletion strains, locus YMR263W, strain SAP30, active compounds read low
[8] = S. cerevisiae deletion strains, locus YMR307W, strain GAS1, active compounds read low
[9] = S. cerevisiae deletion strains, locus YNL128W, strain TEP1, active compounds read low
[10] = S. cerevisiae deletion strains, locus YNL175C, strain NOP13, active compounds read low
[11] = S. cerevisiae deletion strains, locus YNL197C, strain WHI3, active compounds read low
[12] = S. cerevisiae deletion strains, locus YNL224C, strain SQS1, active compounds read low
[13] = S. cerevisiae deletion strains, locus YOR083W, strain WHI5 (second series), active compounds read low
[14] = S. cerevisiae deletion strains, locus YDR150W, strain NUM1, active compounds read low
[15] = S. cerevisiae deletion strains, locus YGR229C, strain SMI1, active compounds read low
[16] = S. cerevisiae deletion strains, locus YJR075W, strain HOC1, active compounds read low
[17] = S. cerevisiae deletion strains, locus YNL153C, strain GIM3, active compounds read low
[18] = S. cerevisiae deletion strains, locus YNL322C, strain KRE1, active compounds read low
[19] = S. cerevisiae deletion strains, locus YPL055C, strain LGE1, active compounds read low
[20] = S. cerevisiae deletion strains, locus YBR229C, strain ROT2, active compounds read low
[21] = S. cerevisiae deletion strains, locus YDL101C, strain DUN1, active compounds read low
[22] = S. cerevisiae deletion strains, locus YEL061C, strain CIN8, active compounds read low
[23] = S. cerevisiae deletion strains, locus YHR030C, strain SLT2, active compounds read low
[24] = S. cerevisiae deletion strains, locus YHR087W, strain rtc3, active compounds read low
[25] = S. cerevisiae deletion strains, locus YJR043C, strain POL32, active compounds read low
[26] = S. cerevisiae deletion strains, locus YKL190W, strain CNB1, active compounds read low
[27] = S. cerevisiae deletion strains, locus YLR039C, strain RIC1, active compounds read low
[28] = S. cerevisiae deletion strains, locus YLR058C, strain SHM2 (second series), active compounds read low
[29] = S. cerevisiae deletion strains, locus YLR085C, strain ARP6, active compounds read low
[30] = S. cerevisiae deletion strains, locus YLR262C, strain YPT6, active compounds read low
[31] = S. cerevisiae deletion strains, locus YML094W, strain GIM5, active compounds read low
[32] = S. cerevisiae deletion strains, locus YMR219W, strain ESC1, active compounds read low
[33] = S. cerevisiae deletion strains, locus YNL298W, strain CLA4 (second series), active compounds read low
[34] = S. cerevisiae deletion strains, locus YNR030W, strain Alg12, active compounds read low
[35] = S. cerevisiae deletion strains, locus YPL241C, strain CIN2, active compounds read low
[36] = S. cerevisiae deletion strains, locus YPR135W, strain CTF4, active compounds read low

Measured: normalized growth

C[C@]12C=CC(=O)C=C1CC[C@@H]1C2=CC[C@]2(C)[C@@H](C(=O)CN3CCN(c4cc(N5CCCC5)nc(N5CCCC5)n4)CC3)CC[C@@H]12
inactive: [1] 0.97 | [2] 0.998 | [3] 0.976 | [4] 0.964 | [5] 1.01 | [6] 0.995 | [7] 0.993 | [8] 0.998 | [9] 1.03 | [10] 1.02 | [11] 1.04 | [12] 1.01 | [13] 1.01

Cc1c(C)c2c(c(C)c1O)CCC(C)(CN1CCN(c3cc(N4CCCC4)nc(N4CCCC4)n3)CC1)O2 (stereo not given)
inactive: [3] 0.993 | [14] 0.997 | [4] 0.96 | [15] 0.944 | [16] 0.959 | [8] 1 | [9] 1.07 | [17] 0.995 | [11] 1.08 | [12] 1.07 | [18] 0.961 | [13] 1.04 | [19] 0.891
active: [2] 0.579 | [5] 1.15 [resistant] | [10] 1.09 [resistant]

NNC(=S)Nc1ccc2c(c1)OCCO2
active: [34] 0.806
inactive: [1] 1.01 | [20] 1.01 | [21] 1.01 | S. cerevisiae deletion strains, locus YDL134C, strain PPH21, active compounds read low 1.01 | [14] 0.956 | [22] 0.983 | [6] 0.991 | [15] 0.986 | [23] 1.02 | [24] 1.05 | [25] 1 | [16] 1.05 | [26] 0.99 | [27] 0.983 | [28] 1.01 | [29] 0.939 | [30] 1.01 | [31] 0.944 | [32] 1.02 | [7] 0.996 | [8] 0.954 | [9] 0.976 | [17] 0.994 | [33] 0.992 | [18] 1.02 | [19] 0.967 | [35] 1.1 | [36] 0.823

NC(N)=NC(N)=Nc1ccc2c(c1)OCCO2
inactive: [1] 0.987 | [20] 1.01 | [21] 1.01 | [14] 0.918 | [22] 0.995 | [6] 0.99 | [23] 0.983 | [24] 1.01 | [25] 0.989 | [16] 0.993 | [26] 0.994 | [27] 1 | [28] 0.994 | [29] 0.963 | [30] 0.998 | [31] 1.06 | [32] 0.996 | [7] 0.943 | [17] 1.01 | [33] 0.993 | [18] 1 | [34] 0.995 | S. cerevisiae deletion strains, locus YOL006C, strain TOP1, active compounds read low 1.03 | [19] 0.993 | [35] 0.927 | [36] 1.01 | S. cerevisiae strains, strain wild type, active compounds read low 0.995

CC(C)C[C@@H](CN)CC(=O)O
inactive: S. cerevisiae deletion strains, locus YAL021C, strain ccr4, active compounds read low 1.04 | S. cerevisiae deletion strains, locus YAL026C, strain drs2, active compounds read low 1.03 | S. cerevisiae deletion strains, locus YAL030W, strain snc1, active compounds read low 1.02 | S. cerevisiae deletion strains, locus YBL061C, strain skt5, active compounds read low 1.01 | S. cerevisiae deletion strains, locus YBR009C, strain hhf1, active compounds read low 1 | S. cerevisiae deletion strains, locus YBR023C, strain chs3, active compounds read low 1.02 | S. cerevisiae deletion strains, locus YBR171W, strain sec66, active compounds read low 1.02 | S. cerevisiae deletion strains, locus YBR231C, strain swc5, active compounds read low 0.994 | S. cerevisiae deletion strains, locus YBR279W, strain paf1, active compounds read low 1.02 | S. cerevisiae deletion strains, locus YCL011C, strain gbp2, active compounds read low 1.03 | S. cerevisiae deletion strains, locus YCL016C, strain dcc1, active compounds read low 1.04 | S. cerevisiae deletion strains, locus YCL061C, strain MRC1, active compounds read low 1.02 | S. cerevisiae deletion strains, locus YCL069W, strain vba3, active compounds read low 1.04 | S. cerevisiae deletion strains, locus YCR088W, strain abp1, active compounds read low 1.02 | S. cerevisiae deletion strains, locus YDL005C, strain med2, active compounds read low 1.02 | S. cerevisiae deletion strains, locus YDL040C, strain nat1, active compounds read low 1.01 | S. cerevisiae deletion strains, locus YDR001C, strain nth1, active compounds read low 1.01 | S. cerevisiae deletion strains, locus YDR069C, strain doa4, active compounds read low 1.01 | S. cerevisiae deletion strains, locus YDR137W, strain rgp1, active compounds read low 1.06 | S. cerevisiae deletion strains, locus YDR159W, strain sac3, active compounds read low 0.965 | S. cerevisiae deletion strains, locus YDR195W, strain ref2 0.977 | S. cerevisiae deletion strains, locus YDR297W, strain sur2, active compounds read low 1.01 | S. cerevisiae deletion strains, locus YDR334W, strain swr1, active compounds read low 1.02 | S. cerevisiae deletion strains, locus YDR335W, strain msn5, active compounds read low 1.04 | S. cerevisiae deletion strains, locus YDR392W, strain spt3, active compounds read low 0.954 | S. cerevisiae deletion strains, locus YEL003W, strain gim4, active compounds read low 1.01 | S. cerevisiae deletion strains, locus YEL037C, strain rad23, active compounds read low 1.01 | S. cerevisiae deletion strains, locus YEL061C, strain CIN8 (second series), active compounds read low 1.01 | S. cerevisiae deletion strains, locus YER015W, strain faa2, active compounds read low 1 | S. cerevisiae deletion strains, locus YER016W, strain bim1, active compounds read low 1.04 | S. cerevisiae deletion strains, locus YER111C, strain swi4, active compounds read low 1.02 | S. cerevisiae deletion strains, locus YER155C, strain BEM2 (second series), active compounds read low 1 | S. cerevisiae deletion strains, locus YFR010W, strain ubp6, active compounds read low 1.01 | S. cerevisiae deletion strains, locus YGL167C, strain pmr1, active compounds read low 1.02 | S. cerevisiae deletion strains, locus YGL173C, strain kem1, active compounds read low 1.01 | S. cerevisiae deletion strains, locus YGL227W, strain vid30, active compounds read low 1.01 | S. cerevisiae deletion strains, locus YGL240W, strain doc1, active compounds read low 1 | S. cerevisiae deletion strains, locus YGL253W, strain hxk2, active compounds read low 1.02 | S. cerevisiae deletion strains, locus YHR013C, strain ard1, active compounds read low 1.05 | S. cerevisiae deletion strains, locus YHR027C, strain rpn1, active compounds read low 1.01 | [23] 1.09 | S. cerevisiae deletion strains, locus YHR079C, strain IRE1, active compounds read low 0.981 | S. cerevisiae deletion strains, locus YHR142W, strain chs7, active compounds read low 1.03 | S. cerevisiae deletion strains, locus YJL092W, strain hpr5, active compounds read low 1.01 | S. cerevisiae deletion strains, locus YJL095W, strain BCK1 (second series), active compounds read low 1.02 | S. cerevisiae deletion strains, locus YJL095W, strain BCK1, active compounds read low 0.989 | S. cerevisiae deletion strains, locus YJL115W, strain asf1, active compounds read low 1.03 | S. cerevisiae deletion strains, locus YJL129C, strain trk1, active compounds read low 1.03 | S. cerevisiae deletion strains, locus YJL154C, strain vps35, active compounds read low 1.02 | S. cerevisiae deletion strains, locus YJL164C, strain tpk1, active compounds read low 1 | S. cerevisiae deletion strains, locus YJL166W, strain qcr8, active compounds read low 1.01 | S. cerevisiae deletion strains, locus YJL187C, strain SWE1, active compounds read low 1.01 | S. cerevisiae deletion strains, locus YJR066W, strain TOR1, active compounds read low 0.959 | S. cerevisiae deletion strains, locus YKL160W, strain elf1, active compounds read low 1.04 | S. cerevisiae deletion strains, locus YKR026C, strain gcn3, active compounds read low 1.01 | S. cerevisiae deletion strains, locus YKR091W, strain srl3, active compounds read low 1.01 | S. cerevisiae deletion strains, locus YLL001W, strain dnm1, active compounds read low 0.995 | S. cerevisiae deletion strains, locus YLL026W, active compounds read low 1.01 | S. cerevisiae deletion strains, locus YLL041C, strain sdh2, active compounds read low 1.03 | S. cerevisiae deletion strains, locus YLR027C, strain aat2, active compounds read low 1.02 | S. cerevisiae deletion strains, locus YLR113W, strain HOG1, active compounds read low 0.992 | S. cerevisiae deletion strains, locus YLR221C, strain rsa3, active compounds read low 0.998 | S. cerevisiae deletion strains, locus YLR258W, strain gsy2, active compounds read low 1.04 | S. cerevisiae deletion strains, locus YLR262C, strain YPT6 (second series), active compounds read low 1.02 | S. cerevisiae deletion strains, locus YLR320W, strain mms22, active compounds read low 0.981 | S. cerevisiae deletion strains, locus YLR342W, strain FKS1, active compounds read low 1.04 | S. cerevisiae deletion strains, locus YLR357W, strain rsc2, active compounds read low 0.987 | S. cerevisiae deletion strains, locus YLR370C, strain arc18, active compounds read low 1.03 | S. cerevisiae deletion strains, locus YLR384C, strain iki3, active compounds read low 1.02 | S. cerevisiae deletion strains, locus YML120C, strain ndi1, active compounds read low 1.01 | S. cerevisiae deletion strains, locus YMR058W, strain fet3, active compounds read low 1.02 | S. cerevisiae deletion strains, locus YMR125W, strain sto1, active compounds read low 1.02 | S. cerevisiae deletion strains, locus YMR129W, active compounds read low 1.02 | S. cerevisiae deletion strains, locus YMR205C, strain PFK2, active compounds read low 0.993 | S. cerevisiae deletion strains, locus YMR231W, strain pep5, active compounds read low 1.01 | S. cerevisiae deletion strains, locus YNL071W, strain lat1, active compounds read low 1.02 | S. cerevisiae deletion strains, locus YNL183C, strain NPR1, active compounds read low 0.923 | S. cerevisiae deletion strains, locus YNL209W, strain ssb2, active compounds read low 1.01 | S. cerevisiae deletion strains, locus YNL248C, strain rpa49, active compounds read low 1.01 | S. cerevisiae deletion strains, locus YNL322C, strain KRE1 (second series), active compounds read low 1.02 | S. cerevisiae deletion strains, locus YNR049C, strain mso1, active compounds read low 1.01 | S. cerevisiae deletion strains, locus YOR001W, strain rrp6, active compounds read low 1.01 | S. cerevisiae deletion strains, locus YOR070C, strain gyp1, active compounds read low 1.02 | S. cerevisiae deletion strains, locus YOR080W, strain dia2, active compounds read low 1.03 | S. cerevisiae deletion strains, locus YOR083W, strain WHI5, active compounds read low 0.974 | S. cerevisiae deletion strains, locus YOR106W, strain vam3, active compounds read low 1.03 | S. cerevisiae deletion strains, locus YOR231W, strain MKK1, active compounds read low 0.982 | S. cerevisiae deletion strains, locus YOR265W, strain rbl2, active compounds read low 0.999 | S. cerevisiae deletion strains, locus YOR270C, strain vph1, active compounds read low 1.12 | S. cerevisiae deletion strains, locus YOR290C, strain snf2, active compounds read low 1.06 | S. cerevisiae deletion strains, locus YPL051W, strain arl3, active compounds read low 1.04 | S. cerevisiae deletion strains, locus YPL078C, strain atp4, active compounds read low 1.04 | S. cerevisiae deletion strains, locus YPL106C, strain sse1, active compounds read low 1.02 | S. cerevisiae deletion strains, locus YPL240C, strain hsp82, active compounds read low 1.02 | S. cerevisiae deletion strains, locus YPL256C, strain CLN2, active compounds read low 0.984
